# From PubChem BioAssay AID686979 (National Center for Advancing Translational Sciences (NCATS), 2013)
# The campaign covered roughly 420,000 compounds. About 50,000 (12%) were called active. Another 26% or so got no clear call; they are omitted. This is one part of a sample in which actives are shown more often than they occur. Unmarked numbers belong to inactive results. The call rests on the fitted dose curve; in most records, active means well fitted inhibition curve with a large enough effect; inconclusive means small, poorly fitted or top-dose-only effect; inactive means flat fitted curve, though single readings scatter.
# Experiment: qHTS for Inhibitors of human tyrosyl-DNA phosphodiesterase 1 (TDP1): qHTS in cells in presence of CPT; further: nearly all actives have a fitted effect of over 55% in size
# Conditions: chicken DT40 Tdp1-/-;hTDP1 cells + 20 nM CPT, ATP luminescence, 48 h; series mostly up to 46.2 µM; activity change, negative = growth inhibition: at the top concentration
# In short: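 Cell growth measured by CellTiter-Glo luminescence after a minimum 48 h, 37 C compound exposure with 20 nM CPT in Tdp1-knockout DT40 cells stably expressing hTDP1, seeded 400/well; qHTS titration format.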
# On the % scale 0 is the no-effect control and ±100 the full control effect; potency means the concentration at half of the fitted maximal effect.
Compound,"activity change, negative = growth inhibition",Potency
CCN1CCN(c2cc(C)c3cc(NC(=O)c4cc(Cl)ccc4OC)ccc3n2)CC1,–,4.61 µM (active)
COc1ccc(CNC(=O)C(=O)N2CCC3(CC2)OCCN3S(=O)(=O)c2ccc(C)cc2)cc1,-16.3%,–
CCOC1=C2[C@H]([C@H]3C(=O)N(c4ccccc4)C(=O)[C@H]3C1)[C@@H](c1ccccc1)N(S(=O)(=O)c1ccc(C)cc1)[C@H]2c1ccccc1,-13.4%,–
COc1ccc(/C=C(\NC(=O)c2ccccc2)C(=O)NCCN2CCOCC2)cc1OC,10.4%,–
Cc1ccccc1NC(=O)N1CCCC1C(=O)NCc1ccccc1 (stereo not given),-11.8%,–
CC(C)(C)n1nnnc1C(c1ccccc1F)N1CCN(C(=O)c2ccco2)CC1 (stereo not given),1.87%,–
CN(C)c1nc(NN)nc(Nc2ccc(F)cc2)n1,-9.38%,–
Cc1ccc2c(=O)c(C(=O)c3cccc(Cl)c3)cn(CC(=O)NCc3ccccc3)c2n1,-3.25%,–
CCC(C)[C@H](NC(=O)N1c2ccccc2NC(=O)[C@@H]1C(C)C)C(=O)N[C@@H](Cc1ccccc1)C(=O)O (stereo not given in full),10.8%,–
Fc1ccc2cnc(-c3ccccc3)cc2c1,-40.8%,–
O=C(COC(=O)c1cc(S(=O)(=O)N2CCOCC2)ccc1F)NC1CC1,13.6%,–
CCC(=O)Nc1ccc(-c2ccc(N3CCCCC3)nn2)cc1,-27.5%,–
CCc1nc2sc3c(Cl)ncnc3c2c2c1CCCC2,9.75%,–
Cc1ccc(C(=O)c2ccc(N3CCN(C)CC3)c([N+](=O)[O-])c2)cc1,–,18.4 µM (active)
CCCCCCSc1ccc([C@@H]2[C@@H]3C(=O)N(CC)C(=O)[C@@H]3[C@]3(C(=O)OC)CCCCN23)cc1OC,–,20.6 µM (active)
CNC(=O)C(NC(=O)c1ccccc1)=C(C)C,1.28%,–
CCOC(=O)c1cccc(NC(=O)CCc2c(C)nc3ncnn3c2C)c1,3.12%,–
Cc1cc(C(C)(C)C)n2nc(C)c(-c3ccccc3)c2n1,-11.6%,–
CCOC(=O)CSc1nnc(-c2cccc(Br)c2)o1,-10.6%,–
N#CCCN(C(=O)COC(=O)c1ccc2c(c1)OCCO2)c1ccccc1,-0.784%,–
COc1ccc(NC(=O)NC(C)c2c(-n3cccc3)sc(C)c2C)cc1OC (stereo not given),–,16.4 µM (active)
Cc1cccc(C(=O)Nc2ccc(Oc3cnccn3)cc2)c1,-11.8%,–

Compound,"activity change, negative = growth inhibition",Potency
CCOC(=O)C1CCN(C(=O)COC(=O)C2CCN(S(=O)(=O)c3ccc4c(c3)OCCO4)CC2)CC1,7.75%,–
CCOc1ccc(N2CC(c3nc4ccccc4n3CCOc3ccc(OC)cc3)CC2=O)cc1 (stereo not given),–,20.6 µM (active)
O=C(Nc1cccc(Br)c1)C1CC(=O)N(C2CCCC2)C1 (stereo not given),0.73%,–
CCN(CC)CCCN=Cc1c(O)n(-c2ccc(C)cc2)c(=O)c2ccccc12,2.69%,–
Cc1cccc(NC(=S)N(CCN(C)C)C(C)c2ccco2)c1 (stereo not given),-17.4%,–
CCCCNC(=O)C1CCC(=O)N1CCc1ccccc1 (stereo not given),29.2%,–
O=C(COC(=O)c1ccc(Oc2ccccc2)cc1)Nc1nnc(-c2ccccc2)o1,-23.6%,–
CCc1nn(CCCC(=O)NC(C)c2ccccc2)c(=O)c2cc3occc3n12 (stereo not given),-4.62%,–
O=C(O)C1CCCCC1C(=O)N1CCN(S(=O)(=O)c2ccc(F)cc2)CC1 (stereo not given),12.7%,–
COC(=O)C[C@H]1C[C@@H]2c3cc(N(C)C)ccc3O[C@@H]2[C@H](CO)O1,6.29%,–
O=C(CN1CCN(Cc2ccc(Cl)cc2)C1=O)NCc1ccc(F)cc1,-26.3%,–
CCC1CCCCN1CCCNC(=O)C1CCC(Cn2c(=O)[nH]c3ccccc3c2=O)CC1 (stereo not given),-20.6%,–
CCOc1ccc(-n2c(SCC(=O)Nc3cc(C(=O)O)ccc3Cl)nc3ccccc3c2=O)cc1,-13.7%,–
Cc1csc2nc(COC(=O)c3cccc(N(C)C)c3)cc(=O)n12,-24.8%,–
CC(=O)Oc1c2c(c3c(c1CC=C(C)C)O[C@@]14C(=CC5CC1C(C)(C)OC4(C/C=C(\C)C(=O)O)C5=O)C3=O)OC(C)(CCC=C(C)C)C=C2 (stereo not given in full),–,2.91 µM (active)
COc1ccc(-c2nc(S(=O)(=O)c3ccccc3)c(N3CCCCC3)o2)cc1,–,23.1 µM (active)
Cc1cc2nc(C(F)(F)F)cc(-c3cccs3)n2n1,-2.35%,–
O=C(c1cccc(Br)c1)N1CCN(C2=NS(=O)(=O)c3ccccc32)CC1,3.46%,–
CN1C(=O)/C(=C/C=C2\SCCN2C)OC1=S,8.02%,–
Cn1c(C(=O)NCCc2ccsc2)cc2c(=O)n(C)c3ccccc3c21,–,18.4 µM (active)
O=C(CCCCn1c(=O)c2ccccc2n(CC(=O)Nc2cccc(C(F)(F)F)c2)c1=O)NCc1ccc2c(c1)OCO2,–,18.4 µM (active)
COc1ccc2[nH]c3c(C)c4cc[n+](C)cc4c(C)c3c2c1,–,0.259 µM (active)

Compound,"activity change, negative = growth inhibition",Potency
CCCCC(=O)N(C)c1c(CC)nc2c(OCc3ccc(Cl)cc3Cl)cccn12,–,20.6 µM (active)
CCOC(=O)CCCNC(=O)CN1C(=O)NC(CCc2ccccc2)C1=O (stereo not given),5.72%,–
CC(C)c1ccc(NC(=O)COC(=O)c2ccc(CN3CCCC3=O)cc2)cc1,-5%,–
Cn1c(=O)c2c(nc(N/N=C/c3cccs3)n2Cc2ccc(Br)cc2)n(C)c1=O,–,20.6 µM (active)
Fc1ccc(/C=N/Nc2nc(-c3cccnc3)nc3ccccc23)cc1,–,20.6 µM (active)
COc1ccc(N2C(=O)CC(SC(C)C)C2=O)cc1 (stereo not given),-5.56%,–
O=C1c2ccccc2C(=O)N1CCOc1ccc(F)cc1,12.8%,–
Cc1ccc(NC(=O)c2oc(=O)c3ccccc3c2-c2ccccc2)c(C)c1,–,23.1 µM (active)
O=C(COc1ccccc1Cl)Nc1ccccc1C(=O)NC1CC1,–,23.1 µM (active)
CC(C)[C@@H](NC(=O)OC(C)(C)C)C(=O)NCC1CCC(C(=O)N[C@@H](Cc2ccccc2)C(=O)O)CC1 (stereo not given in full),5.99%,–
N#Cc1cc([N+](=O)[O-])ccc1NCC1CCCO1 (stereo not given),-1.48%,–
O=C(CCc1ccc(S(=O)(=O)NC2CCCCC2)cc1)NCc1ccccc1,-18.8%,–
COc1ccc(CNc2nc(NCc3ccc(OC)cc3)c3ncn(C4CCCC4)c3n2)cc1,–,3.26 µM (active)
COc1cccc(NC(=O)c2ccc(S(=O)(=O)N(C)C)cc2)c1,-1.56%,–
CC1=C(C(=O)N2CCOCC2)CC(CC(=O)NCCCN(C)C)C(=O)N1Cc1ccc(C(C)(C)C)cc1 (stereo not given),5.4%,–
COc1cc(C2CC(=O)Oc3cc(OC)c(OC)c(OC)c32)cc(OC)c1OC (stereo not given),-8.15%,–
COC(CNC(=O)Cn1ncc2ccsc2c1=O)OC,-2.79%,–
O=C(/C=C/c1ccc(F)cc1)NCCNC(=O)/C=C/c1ccc(F)cc1,-1.15%,–
Cc1cn([C@H]2C[C@H](O)[C@@H](/C=C/C(=O)NCCCc3ccccc3)O2)c(=O)[nH]c1=O,9.83%,–
COc1ccc(NC(=O)CCCC2CCCCC2)c(OC)c1,-22.4%,–
N#CC1=C(N)Oc2c(ccc3cccnc23)C1c1ccncc1 (stereo not given),-20.9%,–
CN1OC[C@@H]2CN(C(=O)C(C)(C)C)[C@H](c3ccc(-n4ccnc4)cc3)C[C@@H]21,-11.7%,–

Compound,"activity change, negative = growth inhibition",Potency
CC1(C)CN(Cc2cccnc2)C(=O)[C@H]1CC(=O)Nc1ccc(Br)cc1,-1.2%,–
CN(CCc1ccccc1)c1ccc([N+](=O)[O-])cn1,-24.2%,–
C#CCOCCOCCOCCNc1nc(N2CCN(C(=O)C([C@@H](C)CC)n3cc(C(N)COC(=O)C(F)(F)F)nn3)CC2)nc(N2CCN(C(=O)[C@H](Cc3ccc(O)cc3)n3cc(C(N)[C@H](C)CC)nn3)CC2)n1 (stereo not given in full),-7.81%,–
CCN1CCN(c2nc(Nc3cccc(F)c3)nc(N)c2[N+](=O)[O-])CC1,-19.7%,–
COc1ccc(-c2sc3ccccc3c2-c2ccc(OCCN3CCOCC3)cc2)cc1,–,14.6 µM (active)
CC(=O)c1c(C)oc2ccc(NS(=O)(=O)c3ccccc3)cc12,-27%,–
CC(=O)Nc1ccc(OC(=O)COc2ccc(Br)cc2)cc1,1.47%,–
CC(=O)c1c(C)c[nH]c1C,–,23.1 µM (active)
CCOC(=O)Cc1csc(NC(=O)COc2ccc3c(C)cc(=O)oc3c2)n1,-16.1%,–
COc1ccc(NC(=O)CCNS(=O)(=O)c2ccc3c(c2)c(=O)n(C)c(=O)n3C)cc1OC,1.91%,–
O=C(CN1CCN(Cc2ccccc2)CC1)NC(c1ccccc1)c1ccccc1,–,14.6 µM (active)
C=CCOc1ccc(/C=C/C(=O)OC(C)C(=O)Nc2ccc(NC(C)=O)cc2)cc1 (stereo not given),4.08%,–
COc1cc(C(=O)N[C@@H](C)C(=O)NCc2ccco2)cc(OC)c1OC,29.6%,–
N#CCCN(C(=O)Nc1ccc(Cl)c(Cl)c1)C1CCCCC1,-21.7%,–
CCOC(=O)NN1C(=O)c2ccccc2NC1c1cccc(O)c1 (stereo not given),7.21%,–
O=C(CC1Oc2ccccc2NC1=O)NCc1ccc(F)cc1 (stereo not given),-23.2%,–
COc1ccc(NS(=O)(=O)c2ccc(F)cc2F)cn1,5.59%,–
Cc1cc(C(=O)COC(=O)C2CC2)c(C)n1-c1ccc(F)cc1,-3.09%,–
O=C(NCCCN1CCCC1=O)C(=O)NCC1OCCN1S(=O)(=O)c1ccc(Br)cc1 (stereo not given),–,18.4 µM (active)
O=C1CCCc2c1nc(-c1cccc(Cl)c1)n2O,-22.1%,–
COc1cccc(N2CCN(c3ccc4nnc(CCC(=O)N5CCN(C)CC5)n4n3)CC2)c1,-12.6%,–
COc1cccc(N2CCN(S(=O)(=O)c3ccc4c(c3)CCCN4C(C)=O)CC2)c1,-26.4%,–

Compound,"activity change, negative = growth inhibition",Potency
Cc1cc(Nc2ccc(N3CCOCC3)cc2)c2cccc(C)c2n1,-17.3%,–
O=C1NC(c2cccc(Cl)c2)Nc2ccccc21 (stereo not given),–,13 µM (active)
Cc1ccc(CC(=O)Nc2ccc(OC(F)F)c(Cl)c2)cc1C,-0.622%,–
O=S1(=O)CC(N2CCN(CCO)CC2)CN1C1CCCC1 (stereo not given),-2.16%,–
CCOC(=O)N1CCN(Cc2nnc(-c3ccccc3Cl)o2)CC1,-24.8%,–
CCNC(=O)CCc1nc(-c2ccc(C)cc2)no1,2.65%,–
Cc1ccc(NC(=O)CSc2nnc(CNC(=O)c3ccccc3F)o2)cc1Cl,-18%,–
CCc1noc(C)c1C(=O)NCCN1Cc2cc(OC)ccc2OC(CC)C1 (stereo not given),-8.71% [at 9.04 µM],–
NC(=O)c1sc(-c2ccsc2)cc1N,3.43%,–
COc1ccc(C2Nc3ccccc3C(=O)N2c2ccc(F)cc2)cc1Cn1nnc2ccccc21 (stereo not given),-12.8%,–
Cc1sc2ncnc(N3CCC(C(=O)NNC(=O)c4ccc(F)cc4)CC3)c2c1C,–,18.4 µM (active)
O=C(NCc1ccncc1)C1CCCN(S(=O)(=O)c2ccc(Br)cc2)C1 (stereo not given),-26%,–
CCSc1nsc(NC(=O)Nc2ccccc2OC)n1,-1.09%,–
Cc1ccc(C)c(OCCC(=O)OCC(=O)c2ccc3c(c2)NC(=O)CO3)c1,-8.45%,–
COc1ccc(C2C3=C(CCCC3=O)N(CC(=O)O)C3=C2C(=O)CCC3)cc1,-4.55%,–
Cn1cc(S(=O)(=O)NC(c2ccccc2)c2ccccc2)c(=O)n(C)c1=O,-14.7%,–
CCCCN(C)C(=O)c1ccc2c(c1)N(CC)C(=O)c1ccccc1S2(=O)=O,-26.8%,–
COc1cc(-c2cccnc2)cc2c1OCCN(C(=O)Cc1csc(C)n1)C2,11.9%,–
CC1=C(c2ccc(C)cc2)S(=O)(=O)NC1=NCCCN1CCN(c2cc(C)ccc2C)CC1,–,4.61 µM (active)
CNC(=O)CN1C(=O)c2cccnc2Sc2ccccc21,-3.74%,–
CCOc1ccc(C(CC(=O)O)n2cnnn2)cc1OC (stereo not given),1.9%,–
CC(C)OCCCn1c(SCC(=O)c2ccccc2)nc2c(sc3ccccc32)c1=O,6.91%,–
